This note sets out measurements from PubChem BioAssay.

The nature of assay [1]: stimulators of insulin release from INS-1E, primary screen, cell-based, 5 mM glucose, NPC library (AID 1117329;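 active = compound raises insulin release from rat beta cells at 5 mM glucose, no numeric limit stated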). The conditions noted are these: rat INS-1E insulin secretion, at 10 µM, active compounds read high.
Assay [2] can be described thus: growth inhibition of GSK3B-pretreated HCT116 cells – cell-based, CellTiter-Glo, 0.2 to 20 µM (AID 1117336;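 active = compounds lowering colon cancer cell viability after pretreatment blocking the GSK3B kinase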). The conditions noted are these: HCT116 viability after GSK3B inhibitor, at 20 µM, active compounds read high. In general terms: In ATP-based viability assays light output follows the ATP content of the culture.
A short description of assay [3]: inhibition of endothelial tube formation, primary screen, imaging, VEGF stimulated, CD31 staining, tube area, NPC library (AID 1117340). The conditions noted are these: VEGF-stimulated ADSC/ECFC co-culture, at 10 µM, active compounds read high.
A short description of assay [4]: GLP1 release stimulators, primary, NCI-H716, NPC library (AID 1117341;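 active = compound raises GLP1 secretion from the human gut endocrine cells, with no numeric limit stated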). The conditions noted are these: NCI-H716 cells, at 10 µM, active compounds read high.
Assay [5] can be described thus: HCT116 colon cancer cell growth inhibition, primary screen, CellTiter-Glo luminescence, NPC library (AID 1117342;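 active = compounds that lower survival of HCT116 colon cancer cells in the luminescence readout, no numeric limit stated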). The conditions noted are these: at 20 µM (top of the series).
A short description of assay [6]: reduced SW480 viability measured with CellTiter-Glo, NPC library, primary (AID 1117343;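 active = compounds that lower viability of the colon cancer cells in the luminescence readout, with no numeric limit stated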). The conditions noted are these: CellTiter-Glo luminescence; at 20 µM (top of the series).
Assay [7] can be described thus: NPC library primary testing for decreased DLD-1 cell viability via CellTiter-Glo (AID 1117346;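 active = compounds that lower survival of DLD-1 colon cancer cells in the luminescence readout, no cutoff given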). The conditions noted are these: DLD-1 viability, CellTiter-Glo luminescence; at 20 µM (top of the series).
The target in assay [8] is 6-phosphogluconate dehydrogenase, decarboxylating (Homo sapiens) (UniProt P52209). The assay can be described thus: inhibition of human phosphogluconate dehydrogenase – biochemical, recombinant enzyme, NADPH absorbance, primary screen (AID 1159550;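 active = at least 20% inhibition of 6-phosphogluconate dehydrogenase activity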). The conditions noted are these: recombinant 6PGD, NADPH absorbance 341 nm; at 10 µM; active compounds read high.

Each structure is given as a SMILES string. Values without a mark were called inactive. Calls of active or inactive are those of the source.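 Rule for the calls, unless noted: active = compound that reduces growth-factor-driven endothelial tube area in a mixed cell culture, no cutoff stated; inactive = the rest.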

6-phosphogluconate dehydrogenase, decarboxylating (Homo sapiens), sequence (P52209 whole entry, looked up): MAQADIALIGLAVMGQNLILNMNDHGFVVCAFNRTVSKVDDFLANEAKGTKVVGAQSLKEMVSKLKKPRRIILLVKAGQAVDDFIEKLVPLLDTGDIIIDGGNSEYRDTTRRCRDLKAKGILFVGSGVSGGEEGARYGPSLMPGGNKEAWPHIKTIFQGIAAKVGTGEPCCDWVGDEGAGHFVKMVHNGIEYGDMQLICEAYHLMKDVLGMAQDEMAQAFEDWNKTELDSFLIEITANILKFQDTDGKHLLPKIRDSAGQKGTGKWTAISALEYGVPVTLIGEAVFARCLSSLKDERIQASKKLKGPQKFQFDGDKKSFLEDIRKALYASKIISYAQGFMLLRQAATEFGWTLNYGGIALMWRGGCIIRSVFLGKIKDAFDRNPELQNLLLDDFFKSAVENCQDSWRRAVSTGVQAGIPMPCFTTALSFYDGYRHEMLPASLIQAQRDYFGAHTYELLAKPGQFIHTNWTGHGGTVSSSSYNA

For the compound `COc1cc(C)c(Cc2cnc(N)nc2N)cc1OC`, the insulin secretion stimulation in assay [1] is 1.7%. For the same compound, the viability decrease in assay [2] was -7.75%. The tube area decrease in assay [3] is 11.1%. In assay [4], the GLP1 secretion stimulation was 0.8%. Further, the inhibition of viability in assay [5] is 6.8%. Also, the results for the viability decrease (inhibition) in assay [6] and in assay [7] were 11.5% and -5.75%, respectively.
`Cc1ccc2c(Cl)cc(Cl)c(O)c2n1`: the insulin secretion stimulation in assay [1] is -0.8%. Moreover, the viability decrease in assay [2] was -3.9%. In addition, the tube area decrease in assay [3] is 9.4%. Moreover, the GLP1 secretion stimulation in assay [4] was 2%. For the same compound, the inhibition of viability in assay [5] is 2.45%. For the same compound, the results for the viability decrease (inhibition) in assay [6] and in assay [7] were 14.8% and 3.5%, respectively. In addition, the inhibition – broadly, the drop in the measured response relative to a control, in per cent – in assay [8] was 6.51%.
Consider `CCCCCCCCCCCCCCCCCCOCC(O)CO` (centres undefined), for which, in assay [1], the insulin secretion stimulation was 1.3%. For the same compound, the viability decrease in assay [2] is -5.2%. Also, the tube area decrease in assay [3] was 7.6%. Further, the GLP1 secretion stimulation in assay [4] was 30.1% (active). The inhibition of viability in assay [5] is -10.7%. For the same compound, the viability decrease (inhibition) in assay [6] was 4.8%; in assay [7], -8.8%. Also, the inhibition in assay [8] was -2.18%.
For the compound `Cc1cc(C(C)(C)C)c(O)c(C(C)(C)C)c1`, in assay [1], the insulin secretion stimulation is -0.6%. Also, the viability decrease in assay [2] was -7.15%. Also, the tube area decrease in assay [3] is -2.9%. Further, the GLP1 secretion stimulation in assay [4] was 14.2%. For the same compound, the inhibition of viability in assay [5] is 10.4%. The viability decrease (inhibition) was 3.9% in assay [6] and -5.5% in assay [7]. In addition, the inhibition in assay [8] is 14.6%.
`CC(C(=O)O)c1ccc2c(c1)[nH]c1ccc(Cl)cc12` (centres undefined): in assay [1], the insulin secretion stimulation was 0.1%. In addition, in assay [2], the viability decrease was 6.1%. Besides, the tube area decrease in assay [3] is 17.9%. The GLP1 secretion stimulation in assay [4] was 4.6%. Besides, the inhibition of viability in assay [5] was 1.67%. The viability decrease (inhibition) in assay [6] is 36%; in assay [7] it was 14.1%. Moreover, in assay [8], the inhibition is -6.34%.
With `CNC[C@H](O)[C@@H](O)[C@H](O)[C@H](O)CO`, in assay [1], the insulin secretion stimulation was 0.7%. The viability decrease in assay [2] was -9.2%. Besides, the tube area decrease in assay [3] is -17.1%. The GLP1 secretion stimulation in assay [4] was 10.1%. For the same compound, the inhibition of viability in assay [5] is 4.6%. Further, the viability decrease (inhibition) was 0.6% in assay [6] and 15.4% in assay [7].
Take `Cc1c(Nc2ncccc2C(=O)O)cccc1C(F)(F)F`: the insulin secretion stimulation in assay [1] is -1.5%. In addition, the viability decrease in assay [2] was -24.9%. The tube area decrease in assay [3] was 5.8%. Moreover, the GLP1 secretion stimulation in assay [4] was -1.7%. Further, the inhibition of viability in assay [5] is 0.73%. Besides, the viability decrease (inhibition) in assay [6] was 75.8% (active); in assay [7], 21.9%.
With `CCCCC(CC)CN1CN(CC(CC)CCCC)CC(C)(N)C1` (centres undefined), in assay [1], the insulin secretion stimulation was 6.1%. In assay [2], the viability decrease was 79.6% (active). Further, in assay [3], the tube area decrease was 16%. In addition, in assay [4], the GLP1 secretion stimulation is 53.9% (active). Further, the inhibition of viability in assay [5] was 102% (active). For the same compound, the viability decrease (inhibition) in assay [6] is 145% (active); in assay [7] it was 105% (active). Further, the inhibition in assay [8] was -10.4%.
In the case of `CN(C)CCC=C1c2ccccc2C=Cc2ccccc21`, the insulin secretion stimulation in assay [1] was 15.2%. Moreover, the viability decrease in assay [2] was -81.6%. Also, the tube area decrease in assay [3] is 1.5%. The GLP1 secretion stimulation in assay [4] is 7.9%. Moreover, in assay [5], the inhibition of viability is 27.1%. Also, the results for the viability decrease (inhibition) in assay [6] and in assay [7] were 111% (active) and 7.5%, respectively. For the same compound, the inhibition in assay [8] is -4.48%.
Take `Cc1[nH]c(=O)c(C#N)cc1-c1ccncc1`: the insulin secretion stimulation in assay [1] is 0.8%. In addition, the viability decrease in assay [2] was -19.7%. In assay [3], the tube area decrease was 4%. The GLP1 secretion stimulation in assay [4] was 0%. The inhibition of viability in assay [5] was 16.6%. Also, the viability decrease (inhibition) in assay [6] is -4.9%; in assay [7], -6.1%.
In the case of `CCN1CCC[C@H]1CNC(=O)c1cc(S(N)(=O)=O)ccc1OC`, the insulin secretion stimulation in assay [1] was 1%. For the same compound, in assay [2], the viability decrease was -4.3%. Further, the tube area decrease in assay [3] is 10.5%. Further, the GLP1 secretion stimulation in assay [4] is -3%. Moreover, the inhibition of viability in assay [5] is -5.3%. In addition, the viability decrease (inhibition) in assay [6] was -4.8%; in assay [7] it was -5.7%.
`COc1cc2c3cc1Oc1cc(ccc1O)C[C@@H]1c4c(cc(OC)c(O)c4Oc4ccc(cc4)C[C@@H]3N(C)CC2)CC[N+]1(C)C`: in assay [1], the insulin secretion stimulation is -0.3%. The viability decrease in assay [2] is -3%. Further, the tube area decrease in assay [3] is 13.9%. Also, the GLP1 secretion stimulation in assay [4] is -1.7%. Moreover, in assay [5], the inhibition of viability was -1.93%. Further, the figures for the viability decrease (inhibition) in assay [6] and in assay [7] were 5.3% and -2.9%, respectively. In assay [8], the inhibition was 0.384%.
With `CCOC(=O)NNc1nncc2ccccc12`, the insulin secretion stimulation in assay [1] is 3.7%. The viability decrease in assay [2] was 0.3%. For the same compound, the tube area decrease in assay [3] was -6.6%. The GLP1 secretion stimulation in assay [4] is -0.3%. Further, the inhibition of viability in assay [5] was -0.97%. Moreover, the viability decrease (inhibition) in assay [6] is 9.4%; in assay [7], 6.7%. Also, in assay [8], the inhibition is -20.7%.
Take `OCCOCCN1CCN(C2=Nc3ccccc3Sc3ccccc32)CC1`: in assay [1], the insulin secretion stimulation is 2.8%. Also, in assay [2], the viability decrease is -12.8%. In addition, the tube area decrease in assay [3] is 18.9%. In assay [4], the GLP1 secretion stimulation is 2.3%. Further, the inhibition of viability in assay [5] is 10.6%. Besides, the values for the viability decrease (inhibition) in assay [6] and in assay [7] were 14% and 7.8%, respectively.
Turning to `CC(C(=O)O)c1ccc(C(=O)c2cccs2)cc1` (centres undefined), the insulin secretion stimulation in assay [1] is 1.8%. The viability decrease in assay [2] was -5.4%. The tube area decrease in assay [3] is -3.5%. Moreover, in assay [4], the GLP1 secretion stimulation was -3.9%. Moreover, the inhibition of viability in assay [5] was 0.8%. Also, the values for the viability decrease (inhibition) in assay [6] and in assay [7] were -1.2% and 0%, respectively. For the same compound, the inhibition in assay [8] was -2.86%.
`N#Cc1ccc(C(c2ccc(C#N)cc2)n2cncn2)cc1`: in assay [1], the insulin secretion stimulation was 0.6%. Moreover, the viability decrease in assay [2] is -9.1%. Besides, the tube area decrease in assay [3] was -17.6%. Further, the GLP1 secretion stimulation in assay [4] was -2.1%. In addition, in assay [5], the inhibition of viability was 9.8%. Besides, the figures for the viability decrease (inhibition) in assay [6] and in assay [7] were -2.1% and -3.3%, respectively.
Regarding `Cc1onc(-c2ccccc2Cl)c1C(=O)N[C@@H]1C(=O)N2[C@@H]1SC(C)(C)[C@@H]2C(=O)O`, the insulin secretion stimulation in assay [1] is -0.3%. Further, the viability decrease in assay [2] is -27.7%. Also, in assay [3], the tube area decrease was 12.2%. In addition, the GLP1 secretion stimulation in assay [4] was -1%. Besides, in assay [5], the inhibition of viability is 19.2%. Moreover, the viability decrease (inhibition) in assay [6] was -3.3%; in assay [7], -0.7%. Further, the inhibition in assay [8] was -7.26%.
